GPR151 ag – activators of human GPR151, primary screen, cell-based, PathHunter beta-arrestin, luminescence | G-protein coupled receptor 151 (Homo sapiens), Q8TDV0 | PathHunter beta-arrestin GPR151 cells | activation, % at 11.2 µM | 650,000 compounds, 1% hits; in the data active means activation above about 4.9%;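 further: 0% = median of compound wells and 100% = cells with positive control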
Target sequence (Q8TDV0 whole entry, looked up): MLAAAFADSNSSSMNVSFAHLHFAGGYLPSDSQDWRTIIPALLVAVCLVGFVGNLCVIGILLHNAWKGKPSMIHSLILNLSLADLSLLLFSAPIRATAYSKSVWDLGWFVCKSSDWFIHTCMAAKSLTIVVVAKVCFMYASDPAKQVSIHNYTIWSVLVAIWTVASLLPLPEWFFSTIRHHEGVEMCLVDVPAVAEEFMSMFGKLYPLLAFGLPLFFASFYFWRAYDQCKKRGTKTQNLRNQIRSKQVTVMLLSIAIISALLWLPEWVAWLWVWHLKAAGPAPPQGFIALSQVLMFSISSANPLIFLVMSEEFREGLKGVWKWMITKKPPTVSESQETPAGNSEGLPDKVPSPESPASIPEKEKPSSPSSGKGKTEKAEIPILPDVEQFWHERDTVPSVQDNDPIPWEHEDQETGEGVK
TEAD-YAP block – TEAD-YAP interaction inhibition, primary screen, TEAD-YAP interaction inhibitor project, luminescence, HEK-TIYL cells; TEAD-Gal4/YAP UAS-luciferase luminescence; inhibition, % at 9.12 µM; 640,000 compounds, 1.4% hits; in the data active means inhibition above about 32%;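 further: 0% = median of test compound wells and 100% = reference inhibitor wells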
FBW7 activator – FBW7 E3 ligase activators, primary screen, biochemical, AlphaScreen, human | F-box/WD repeat-containing protein 7 (Homo sapiens), Q969H0 | AlphaScreen FBW7–phospho-cyclin E peptide binding, activator screen | normalized activity (activation), % at 26.1 µM | 650,000 compounds, 0.13% hits | AID 1259310, 2017; in the data active means normalized activity above about 1.9%;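 further: purified mutant Fbw7 with reduced substrate affinity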
MITF primary – MITF inhibitors, primary screen, biochemical, AlphaScreen, human | Microphthalmia-associated transcription factor (Homo sapiens), O75030 | AlphaScreen MITF homodimerization, bead proximity signal | inhibition, % at 2.6 µM | 650,000 compounds, 0.91% hits; in the data active means inhibition above about 50%;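 further: 0% = vehicle wells with protein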
An asterisk follows results filed as active; . = no result shown. A selection: hits, their analogues and other compounds. The true share with any hit is near 3.4%.

SMILES	GPR151 ag	TEAD-YAP block	FBW7 activator	MITF primary
COC(=O)c1c(S(=O)(=O)NCCN(C)C)sc2c1CCN(C/C=C/C(C)C)C2	1	6	0	5
COC(=O)CSc1nnc2n(-c3ccccc3C)c(=O)c3ccccc3n12	-1	2	0	6
COC(=O)c1c(N)sc(C(=O)Nc2ccc(C)cc2C)c1C	-3	76*	0	-18
CCN(CC)Cc1c(O)ccc2c([N+](=O)[O-])c(C)n(-c3ccc(OC)cc3)c12	-1	37*	0	-7
Cc1c(C(=O)NC(=S)Nc2cccc(C(=O)O)c2)cccc1[N+](=O)[O-]	-1	9	0	4
Cc1ccc(C(=O)N2CCN3C(=O)[C@@H](Cc4ccc(O)cc4)NC(=O)[C@H]3C2)cc1	-2	15	0	13
COc1ccc(-c2c(Nc3ccc(F)c(Cl)c3)c(=O)c2=O)cc1	-2	-9	1	72*
Cc1cc(Nc2ccccc2)nc(Nc2ccc(-n3ccnc3)cc2)n1	4	-1	0	-2
CCCCn1c(=O)c2c(nc3n(Cc4ccc(OC)cc4)c(C)cn23)n(C)c1=O	0	3	1	11
O=C(COc1ccccc1)N1c2ccccc2Sc2ccccc21	0	62*	0	-8
CC(C)[C@@H](CO)Nc1ccnc2c(-c3ccccc3F)cnn12	3	56*	0	10
O=C(Nc1ccc(-c2cccc(F)c2)cc1)C1CCCN(C(=O)c2cscn2)C1 (stereo unspecified)	-2	-33	0	15
CCSc1nc2c(c(=O)[nH]c(=O)n2C)n1CCc1ccc(OC)cc1	0	43*	0	-12
C=CCn1c(SCC(N)=O)nc2scc(-c3ccc(F)cc3)c2c1=O	1	4	0	-9
C=CCn1c(SCc2ccc(C)cc2)nc2cc(C(=O)NCc3ccco3)ccc2c1=O	-1	-1	0	19
CCC(=O)Nc1ccc(-c2nc3ccccc3s2)cc1	-8	84*	0	20
Cc1nnc(SCC(=O)c2cc(C)n(CC3CCCO3)c2C)s1 (stereo unspecified)	0	41*	0	5
O=C(NC1CC1)c1csc(N2CCN(Cc3ccc4c(c3)OCO4)CC2)n1	-1	-8	0	2
CCC(C)C1(c2ccccc2)SC(NC(C)=O)=NN1C(C)=O (stereo unspecified)	-1	38*	0	9
CCOc1ccc(C2Nc3ccc(C(=O)c4ccccc4)cc3NC3=C2C(=O)CCC3)cc1 (stereo unspecified)	2	47*	0	17
COc1ccc(C2=CC(c3ccccc3F)n3c(nc4ccccc43)N2)cc1 (stereo unspecified)	-6	35*	0	4
CC(=O)C1=C(c2ccc3c(c2)CCCC3)N(C(C)=O)n2cnnc2S1	2	38*	0	9
Cc1nc2ccc([N+](=O)[O-])cc2s1	0	12	0	8
COc1cc(C=O)ccc1OCCN1CCOCC1	0	40*	0	1
Cc1nc2c(ccc3nc(NC(=O)c4ccco4)sc32)s1	-2	50*	0	19
SMILES	GPR151 ag	TEAD-YAP block	FBW7 activator	MITF primary
CCOc1ccccc1OCC(=O)N/N=C(/C)c1ccc(Cl)cc1	0	69*	0	9
Cc1ccc(-c2nc3ccccc3s2)cc1N	-10	54*	0	1
CN(C)c1ccc(Nc2ncnc3ccc(Br)cc23)cc1	1	34*	0	-1
C/C(CC(=O)Nc1ccccc1C#N)=N\NC(=O)c1ccncc1	1	6	1.9*	9
CCOC(=O)c1ccc(N/C=C\C(=O)c2ccc3c(c2)OCO3)cc1	-1	33*	0	-11
N#Cc1ccsc1NC(=O)c1ccccc1Cl	0	1	0	9
CCn1c(SCC(=O)N2CCN(c3ccccc3)CC2)nnc1-c1ccccc1O	3	34*	0	9
COc1ccc(CC(=O)Nc2nc3c(s2)CCc2ccccc2-3)cc1C	2	11	0	9
NC(=O)c1ccc(-c2nc(NCCCN3CCCC3=O)c3ncn(-c4ccsc4)c3n2)cc1	0	49*	0	3
CC/C=C\C/C=C\C/C=C\C/C=C\CCCCC(=O)O	0	.	.	2
COc1ccc(NC(=O)CSc2nc(N)c(NC(=O)c3ccco3)c(=O)[nH]2)c(OC)c1	-2	6	1	16
COc1ccc(-c2nc3ccccc3c(=O)n2NCc2ccc(O)cc2)cc1OC	1	40*	0	18
O=C(N/N=C\c1ccc(O)cc1O)c1cnccn1	-1	-6	-1	79*
Cc1c(C(=O)OCCOC(C)C)[nH]c2c1C(=O)CC(c1ccco1)C2 (stereo unspecified)	0	60*	0	5
COc1cccc(C=C2C(=O)NC(=O)NC2=O)c1OCc1ccccc1Cl	3	0	0	5
Oc1c(C(Nc2nccs2)c2ccco2)ccc2cccnc12 (stereo unspecified)	1	6	0	20
O=C(Nc1ccc(O)cc1)c1sc2ccccc2c1Cl	-2	87*	0	3
CCNc1nc(NCc2cccnc2)c2[nH]cnc2n1	-1	-4	0	18
CC(=O)Nc1ccc(Nc2nc(-c3ccc(C(N)=O)cc3)nc3c2ncn3-c2ccsc2)cc1	-2	39*	0	-6
CCn1c(=O)c(C(=O)Nc2c(C)cccc2C)c(O)c2ccccc21	1	6	0	1
COc1ccc(C2Nc3ccc(C(=O)c4ccccc4)cc3NC3=C2C(=O)CC(C)(C)C3)cc1 (stereo unspecified)	-1	15	0	8
Cc1ccc(S(=O)(=O)Nc2ccccc2C(=O)Nc2ccc(C(=O)O)cc2)cc1	1	-10	0	-4
Cc1ccc(C(=O)Nc2cccc(OC(=O)c3cccc(S(=O)(=O)N4CCC(C)CC4)c3)c2)cc1	-3	68*	1	11
Fc1ccc2c(c1)nc(NCc1ccncc1)c1nccn12	-1	49*	0	1
O=C(COC(=O)c1n[nH]c(=O)c2ccccc12)NC1CCCCCC1	2	1	0	5
SMILES	GPR151 ag	TEAD-YAP block	FBW7 activator	MITF primary
FC(F)(F)c1cc(Cn2c3ccccc3c3nc4ccccc4nc32)cc(C(F)(F)F)c1	-1	4	2.4*	-3
Cc1c(Cl)cccc1NC(=O)CCNS(=O)(=O)c1cccc2nonc12	-1	1	0	-4
Cc1ccc2c(c1)sc1nc(-c3ccccc3)cn12	-7	96*	2.4*	-20
CCOc1ccc(NC(=O)C2=C(C)NC(=O)NC2c2ccc(Cl)cc2Cl)cc1 (stereo unspecified)	0	40*	0	-6
Nc1ncn([C@@H]2O[C@H](CO)[C@@H](O)[C@H]2O)c(=O)n1	2	83*	0	-10
Cc1ccc(C)c(-n2c(CNC(=O)c3ccco3)nnc2SCC(=O)N2N=C(c3cccs3)CC2c2ccc(F)cc2)c1 (stereo unspecified)	-1	10	1	2
